# Bioassay records (PubChem BioAssay)
# The list is not random: actives were taken first. Their share in the collection is about 5%.
# LmPK inh: LmPK (Leishmania mexicana) enzyme inhibition. Q27686. purified LmPK, Kinase-Glo ATP luminescence, 1 h. Potency, µM (doses to about 57.5 µM), inactives show top-dose activity change, negative = inhibition, actives largely listed as inhibitors. actives 0.37% (n = 290,000); further: potency means the concentration at half of the fitted maximal effect
# Target sequence (Q27686 whole entry, looked up): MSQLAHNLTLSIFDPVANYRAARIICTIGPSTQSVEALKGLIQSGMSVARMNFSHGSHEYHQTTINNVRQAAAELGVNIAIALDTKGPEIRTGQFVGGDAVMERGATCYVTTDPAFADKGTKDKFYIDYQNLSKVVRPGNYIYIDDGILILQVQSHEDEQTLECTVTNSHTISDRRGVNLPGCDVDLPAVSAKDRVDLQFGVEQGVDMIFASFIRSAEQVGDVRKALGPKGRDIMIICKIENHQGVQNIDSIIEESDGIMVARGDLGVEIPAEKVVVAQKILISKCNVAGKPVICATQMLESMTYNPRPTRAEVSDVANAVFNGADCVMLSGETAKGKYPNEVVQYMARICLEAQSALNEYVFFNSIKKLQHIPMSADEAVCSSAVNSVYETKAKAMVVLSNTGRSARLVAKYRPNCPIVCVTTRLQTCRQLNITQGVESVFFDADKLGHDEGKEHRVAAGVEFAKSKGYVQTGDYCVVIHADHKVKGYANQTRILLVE
#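 0.1 nM LmPK, 0.5 mM PEP, 0.1 mM ADP; 50 mM imidazole pH 7.2, 7 mM MgCl2, 50 mM KCl; 1 h RT. Kinase-Glo luminescence readout, normalized to no-enzyme (full inhibition) and uninhibited wells.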
# VACV Venus inh: vaccinia inhibition (Venus reporter). Vaccinia virus Venus reporter expression, fluorescence. Potency, µM (doses to about 36.5 µM), for the others: at the top dose activity change, negative = inhibition, actives largely listed as inhibitors. actives 0.46% (n = 330,000). AID 720580; calls by dose curve; tested in A549 cells; further: potency means the concentration at half of the fitted maximal effect; nearly all actives have a fitted effect of over 30% in size
# TbPYK inhibitor: T. brucei pyruvate kinase inhibition | TbPYK enzyme, Kinase-Glo Plus ATP luminescence, 45 min | actives 0.12% (n = 410,000) | Q57TT1 | Potency, µM (doses to about 76.8 µM), for inactives: top-dose activity, negative = inhibition, hits mostly inhibitors; further: potency means the concentration at half of the fitted maximal effect; nearly all actives have a fitted effect of over 50% in size
#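 Enzyme and substrate buffer are dispensed first and compound is pin-transferred. ADP at 130 uM final then starts the reaction, which runs 45 min at room temperature. Detection reagent is added for 10 min before luminescence is imaged.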
# HCMV antiviral: blocks human cytomegalovirus replication; HFF cells, HCMV-luciferase reporter, 72 h; active compounds read low; activity change, negative = inhibition, % at 57.5 µM; actives 4.5% (n = 410,000); AID 1259415; in the data active means activity change below about -60%; inconclusive means no clear call, values can overlap the other calls; inactive means above about -39%
#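 Compounds were evaluated in HFFs infected with an HCMV luciferase reporter virus (MOI 1 PFU/cell). Luciferase in lysates collected 72 h post infection served as the replication measure.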
# Vaccinia mCherry: inhibitors of vaccinia virus infection (mCherry reporter signal) | Potency, µM (series often up to 36.5 µM), without a hit: at the top dose activity change, negative = inhibition, most hits filed as inhibitors | actives 0.63% (n = 310,000) | Vaccinia virus mCherry reporter infection, fluorescence; calls by dose curve; tested in A549 cells; further: potency means the concentration at half of the fitted maximal effect; nearly all actives have a fitted effect of over 35% in size
# An asterisk follows results filed as active; i = inactive; ? = inconclusive; . = no result given; + = active, no number; ! = not confirmed by another sample; [ ] = another dose, or the depositor's remark. Unless noted, the call rests on the fitted dose curve; in most records, active means well fitted curve in the direction sought with a large enough effect; inconclusive means small, poorly fitted or top-dose-only effect, or another doubt; inactive means no such curve, though single readings can be large; an effect the other way counts as inactive or inconclusive. On the % scale 0 is the no-effect control and ±100 the full control effect.
SMILES,LmPK inh,VACV Venus inh,TbPYK inhibitor,HCMV antiviral,Vaccinia mCherry
CN1/C(=C\C(=O)COC(=O)c2ccc(O)c(O)c2)C(C)(C)c2ccccc21,1%,60%,-2%,-79*,?
Cc1cccc2c(C(=O)N3CCN(C(=O)c4ccco4)CC3)cc(-c3cccc(Br)c3)nc12,-1%,-22%,-9%,-64*,i
CCOC(=O)N/N=C\c1ccc([N+](=O)[O-])s1,-4%[11.5 µM],-15%,1%,?,?
CCCCOc1ccc(CNC(=O)C2CCN(c3nnc(-n4cccc4CNc4ccc(C)cc4)s3)CC2)cc1,.,-30%,5%,6,?
O=c1[nH]c(/C=C/c2ccccc2OC(F)F)nc2c1cnn2-c1ccccc1,2%,-16%,-2%,?,i
CCN(CC)CCN(C)C(=O)c1[nH]c(C(F)(F)F)nc1-c1ccccc1,.,0%,-7%,-99*,29%
Cc1ccc(NC(=O)Cc2n[nH]c(=O)c3ccccc23)cc1S(=O)(=O)N1CCCCCC1,.,-29%,0%,-69*,-21%
Cc1ccc(-c2csc3nc(C)n(N)c(=O)c23)cc1,0%,.,1%,-86*,.
CCOC(=O)[C@@H]1[C@H]2COc3ccc(Br)cc3[C@@H]2N2C(=O)N(c3ccc(Br)cc3)C(=O)[C@]12C,0%,-13%,5%,1,i
O=C(COc1ccccc1)Nc1ccc(S(=O)(=O)Nc2ccccn2)cc1,4%,-1%,-4%,3,i
NC(=O)c1cc(S(=O)(=O)N2CCN(c3cccc(C(F)(F)F)c3)CC2)cs1,.,-7%,4%,9,-9%
O=C(c1sccc1Cl)N1CCN(Cc2ccc3c(c2)OCO3)CC1,0%,-12%,-2%,31,i
O=C(NCCOc1ccc(F)cc1)c1ccccc1SCc1ccccc1,3%,1%,2%,-62*,i
O=C(Cc1ccccc1)Nc1ccccc1C(=O)N1CCCCC1,-6%,.,6%,-34,.
NC(=O)C1CCN(C(=O)NC(=O)c2ccccc2)CC1,0%,-2%,1%,-29,i
Cc1cccc(NC(=S)N/N=C/c2ccc([N+](=O)[O-])s2)c1,4%,22µM*,0%,-93*,11µM*
Cc1cccc(/C=N/Nc2ccc3ccccc3n2)c1,?,-11%,-15%,-31,?
CC(=O)Nc1ccccc1OCCOc1ccc(Br)cc1,0%,-23%,-19%,-23,13µM*
Cc1ccc(C(C)C)c(OCc2nn(CC(=O)c3ccc(Cl)cc3)c3[n+]2CCCCC3)c1,0%,?,-2%,-112*,-13%
COc1ccc(CCn2c(=N)c(C(=O)NC3CCCC3)cc3c(=O)n4ccccc4nc32)cc1OC,9%,.,-5%,-38,.
CC(C)CCNC(=O)CCn1c(=O)c2cccn2c2cccnc21,.,-5%,2%,-60*,-11%
CC(C)(C)c1ccc(CC(=O)N2CCC2(C)C(=O)NS(=O)(=O)c2ccc(Cl)s2)cc1 (stereo unspecified),.,-3%,1%,1,4%
Cn1nnc2c[n+](CC(=O)c3ccc(Cl)cc3)cc(Br)c21,-6%,-21%,-5%,-96*,?
COc1cccc(-c2ccc(SCc3ccccn3)nn2)c1,14µM*,-4%,-6%,67,-11%
COc1ccc(S(=O)(=O)N2CCCCC2)cc1NC(=O)CN(Cc1ccco1)Cc1ccco1,.,.,6%,-70*,.
SMILES,LmPK inh,VACV Venus inh,TbPYK inhibitor,HCMV antiviral,Vaccinia mCherry
O=C(Nc1ccc2c(c1)OCCO2)c1cc(-c2ccccn2)nc2ccc(Br)cc12,0%,-2%,3%,-94*,4%
Cc1ccc(CNC(=O)Cn2c(=O)n(Cc3ccc(F)cc3)c(=O)c3sc4ccccc4c32)cc1,.,-12%,7%,-65*,-14%
CCCCCCN1C[C@@H](n2cc(COC(=O)c3ccccc3)nn2)[C@H](O)C[C@@H]1c1ccc(Cl)cc1,.,-26%,0%,-101*,i
CC(=O)Nc1ccc(NC(=O)C2=COC3=NC(=O)N(Cc4ccccc4C)CCN23)cc1,.,.,.,-35,.
CCOC(=O)N1CCN(C(=S)NC(=O)c2c(-c3c(Cl)cccc3Cl)noc2C)CC1,-3%,-18%,?,-69*,-11%
O=C1c2cc(F)ccc2-n2c1nc1ccccc1c2=O,-6%,0%,-8%,-83*,-26%
NC(=O)c1ccsc1NC(=O)COC(=O)Cc1ccccc1[N+](=O)[O-],.,-16%,-1%,-8,i
NS(=O)(=O)c1ccc(NC(=O)c2ccc(S(=O)(=O)N3CCCCCC3)cc2)cc1,.,-17%,10%,-64*,-3%
CC(C)c1ccc(CN2CCN(C(=O)CCl)CC2)cc1,-1%,.,0%,-69*,.
O=C(CCl)Nc1ccc2c(c1)OCO2,6%,-19%,-3%,-61*,-20%
Cc1ccc(NC2=C/C(=N\S(=O)(=O)c3cccs3)c3ccccc3C2=O)c(C)c1,-27%,6.3µM*,-12%,.,10µM*
CN(Cc1ccccc1)c1nc(CN2CCOCC2)nc2scc(-c3ccccc3)c12,2%,-18%,0%,-33,-27%
Cc1n[nH]c(C)c1CCN(C)C(=O)C1CCC(=O)N(CC2CCCCC2)C1 (stereo unspecified),-9%,0%,1%,-5,-16%
CC1CCCCN1CCCNC(=O)Cn1ncc2c3ccccc3n(C)c2c1=O (stereo unspecified),.,-8%,4%,31,-18%
O=C(CCCNc1ccccc1)N/N=C/c1cccs1,2%,-9%,-20%,-10,i
Cc1ccccc1/C=C/C(=O)N1CCOCC1,-26%,-4%,0%,22,i
C=CCN(C(=O)CNC(=O)c1ccco1)C(C(=O)NC1CCCCC1)c1ccccc1F (stereo unspecified),4%,-6%,1%,-18,-11%
CCC(C)c1ccc(NC(=O)C2CCN(c3ncccn3)CC2)cc1 (stereo unspecified),2%,.,-1%,-17,.
COc1ccc(CN2CCN(Cc3ccccc3)CC2)c(OC)c1,2%,-17%,2%,17,-17%
CC(=O)c1cnn(-c2nc3c(C)cccc3s2)c1C,-1%,0%,-9%,-99*,.
COc1ccc(NC(=O)C2CCN(S(=O)(=O)c3cn(C)cn3)CC2)cc1Cl,.,-4%,6%,-5,-11%
O=C(Nc1nc(-c2cccs2)cs1)c1ccc(S(=O)(=O)N2CCCC2)cc1,-2%,?,1%,-90*,?
COc1ccc(C(NC(C)=O)c2cc(Cl)c3cccnc3c2O)cc1 (stereo unspecified),9%,.,-2%,-99*,.
O=c1cc(CN2CCN(S(=O)(=O)c3ccccc3)CC2)nc2ccc(Cl)cn12,.,.,-4%,-39,.
Cc1scc(C(=O)N/N=C/c2ccc([N+](=O)[O-])o2)c1C,-4%,.,.,-100*,.
CN(Cc1cccc(F)c1)C(=O)c1cccc(S(=O)(=O)N2CCN(Cc3ccccc3)CC2)c1,1%,-23%,-10%,.,i
CCC(=Nc1ccc(OC)cc1OC)c1c(O)n(C)c(=O)n(C)c1=O,7%,-11%,3%,-25,-14%
COc1ccccc1C(=O)NC(=S)/C=C1/N(C)c2ccccc2C1(C)C,1%,-9%,1%,-92*,?
